Here are results for 33 compounds from PubChem BioAssay (EPA / NIEHS).

Records with an inconclusive call do not appear. The source made the active and inactive calls. How the source made its calls: active means hit-call score of the fitted dose curve at least 0.9, where 1 is the maximum; inconclusive means response in the unintended direction; inactive means score below 0.9.

Tested on in the first test: not listed separately
As to the kind of experiment: ACEA_AR_antagonist_AUC_viability: ACEA Biosciences xCELLigence Real-Time Cell Analysis on Androgen Receptor Antagonism for Viability (AID 2283776).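 Further: 22Rv1 human prostate cancer cells growing on impedance electrode plates; area under impedance growth curve at 80 h after dosing as viability; hits lower the growth signal relative to DMSO meaning cytotoxicity.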 The procedure, abridged: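 22Rv1 prostate cells, continuous dosing up to 100 uM final (0.5% DMSO max), duplicate plates. Growth measured by impedance; AUC at 80 h, loss of signal vs DMSO.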
For `Cc1c(COC(=O)[C@@H]2[C@H](/C=C(\Cl)C(F)(F)F)C2(C)C)cccc1-c1ccccc1`, the AC50 is 31.4 µM (active).

As to `Clc1nc(Cl)nc(Nc2ccccc2Cl)n1`, the outcome was inactive.

In the case of `COc1cc(Cl)c(OC)cc1Cl`, the result was inactive.

Consider `CN=C=S`, for which the call was inactive.

Take `Cc1ccc(N=CN(C)C=Nc2ccc(C)cc2C)c(C)c1`: the AC50 was 17.6 µM (active).

In the case of `O=c1n(Cl)c(=O)n(Cl)c(=O)n1Cl`, the compound was called inactive.

Take `CCN(CC)C(=O)C(C)Oc1cccc2ccccc12` (centres undefined): the outcome was inactive.

For `CCN(CC)c1nc(C)cc(OP(=S)(OC)OC)n1`, the AC50 was 83.3 µM (active).

For `C=CCOC(=O)C(C)(C)OC(=O)c1cc(-n2c(=O)cc(C(F)(F)F)n(C)c2=O)ccc1Cl`, the AC50 is 50.5 µM (active).

As for `O=P(O)(O)CCCl`, the compound was classed as inactive.

Turning to `N#Cc1c(Cl)cccc1Cl`, the outcome was inactive.

Take `CC1(C)CCC(=Cc2ccc(Cl)cc2)C1(O)Cn1cncn1` (centres undefined): the compound was classed as inactive.

For the compound `CSC(=O)c1c(C(F)F)nc(C(F)(F)F)c(C(=O)SC)c1CC(C)C`, the AC50 is 37.4 µM (active).

On to `COC(=O)NC(=S)Nc1ccccc1NC(=S)NC(=O)OC`, for which the AC50 is 21.6 µM (active).

In the case of `CN/C(=N\[N+](=O)[O-])NCc1cnc(Cl)s1`, the compound was classed as inactive.

As to `C=C(C)CN(CC)c1c([N+](=O)[O-])cc(C(F)(F)F)cc1[N+](=O)[O-]`, the AC50 was 50 µM (active).

With `Nc1c(Cl)c(Cl)nc(C(=O)O)c1Cl`, the compound was called inactive.

Regarding `CCC(C)n1c(=O)[nH]c(C)c(Br)c1=O` (centres undefined), the call was inactive.

Turning to `CNC(=O)N(C)c1nnc(C(C)(C)C)s1`, the compound was classed as inactive.

For `CCCC(=NOCC)C1=C(O)CC(CC(C)SCC)CC1=O` (centres undefined), the compound was classed as inactive.

For `CC1(C)C(C=C(Cl)Cl)C1C(=O)OC(C#N)c1cccc(Oc2ccccc2)c1` (centres undefined), the outcome was inactive.

`Nc1cnn(-c2ccccc2)c(=O)c1Cl`: the outcome was inactive.

`CCOC(=O)C(C)OC(=O)c1cc(Oc2ccc(C(F)(F)F)cc2Cl)ccc1[N+](=O)[O-]` (centres undefined): the AC50 was 50 µM (active).

For the compound `CC(C)N1C(=O)c2ccccc2NS1(=O)=O`, the compound was classed as inactive.

Turning to `OC(c1ccc(Cl)cc1)(c1ccc(Cl)cc1)C(Cl)(Cl)Cl`, the AC50 was 13 µM (active).

As to `CCSC(=O)N1CCCCCC1`, the outcome was inactive.

As for `COP(=S)(OC)Oc1ccc([N+](=O)[O-])c(C)c1`, the AC50 was 71.9 µM (active).

As for `CC(C)Oc1cccc(NC(=O)c2ccccc2C(F)(F)F)c1`, the outcome was inactive.

On to `COCC(C)N(C(=O)CCl)c1c(C)csc1C` (centres undefined), for which the AC50 is 33 µM (active).

Consider `COP(=O)(OC)O/C(C)=C/C(=O)N(C)C`, for which the call was inactive.

As for `CC1(C)C(C(=O)OC(C#N)c2cccc(Oc3ccccc3)c2)C1(C)C` (centres undefined), the AC50 is 50 µM (active).

In the case of `CC(C)=CC1C(C(=O)OCc2coc(Cc3ccccc3)c2)C1(C)C` (centres undefined), the AC50 is 40.4 µM (active).

A further test concerns frog Estrogen Receptor (ESR1), gene 398734. The test can be described thus: ATG_frER1_XSP1: Attagene TRANS-FACTORIAL Multi-Species (XSP1) HepG2 Assay for frog Estrogen Receptor (ESR1) (AID 2283777). The procedure, abridged:
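HepG2 cells transiently transfected with frog ER–GAL4 chimera and GAL4-UAS reporter, with 3 nM 6-alpha-fluorotestosterone present; 24 h dosing, reporter mRNA quantified by RT-PCR and capillary electrophoresis, gain of signal versus DMSO.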
In the case of `Cc1c(COC(=O)[C@@H]2[C@H](/C=C(\Cl)C(F)(F)F)C2(C)C)cccc1-c1ccccc1`, the AC50 is 36.3 µM (active).

Turning to `CCN(CC)C(=O)C(C)Oc1cccc2ccccc12` (centres undefined), the AC50 was 24.8 µM (active).

Regarding `CC1(C)CCC(=Cc2ccc(Cl)cc2)C1(O)Cn1cncn1` (centres undefined), the compound was classed as inactive.

For `CC(C)NC(=O)N1CC(=O)N(c2cc(Cl)cc(Cl)c2)C1=O`, the AC50 is 100 µM (active).

On to `CC1(C)C(C=C(Cl)Cl)C1C(=O)OC(C#N)c1cccc(Oc2ccccc2)c1` (centres undefined), for which the AC50 was 2.24 µM (active).

`COP(=S)(OC)Oc1ccc([N+](=O)[O-])c(C)c1`: the AC50 was 48.9 µM (active).

Another test concerns zebrafish Estrogen Receptor (ESR2A), gene 317734. As to the kind of experiment: ATG_zfER2a_XSP1: Attagene TRANS-FACTORIAL Multi-Species (XSP1) HepG2 Assay for zebrafish Estrogen Receptor (ESR2A) (AID 2283778). Here is the method: ATG_XSP1_multi-species_TRANS is a cell-based, multiplexed assay created by modifying the existing Attagene TRANS-FACTORIAL system to include a panel of nuclear receptors from some or all the following species: human (Homo sapiens), mouse (Mus musculus), frog (Xenopus laevis), zebrafish (Danio rerio), chicken (Gallus gallus), and turtle (Chrysemys picta). The […] format uses HepG2, a human liver cell line, with measurements taken at 24 hours after chemical dosing in a 24-well plate. Xsp1 included 3 nM 6-alpha-fluorotestosterone to partially stimulate the androgen receptor.ATG_zfER2a_XSP1 is one of 29 assay components measured or calculated from the ATG_XSP1_multi-species_TRANS assay. It is designed to make measurements of mRNA induction, a form of inducible reporter, as detected with fluorescence intensity signals by Reverse transcription polymerase chain reaction (RT-PCR) and Capillary electrophoresis technology.The assay endpoint ATG_zfER2a_XSP1 was analyzed in the positive analysis fitting direction relative to DMSO as the negative control and baseline of activity. Using a type of inducible reporter, measures of mRNA for gain-of-signal activity can be used to understand the reporter gene at the transcription factor-level as they relate to the gene ER. Furthermore, this assay endpoint can be referred to as a primary readout, because this assay has produced multiple assay endpoints where this one serves a reporter gene function. To generalize the intended target to other relatable targets, this assay endpoint is annotated to the nuclear receptor intended target family, where the subfamily is steroidal.
Human liver HepG2 cells are transiently transfected with multiple reporter transcription units (MRTUs) in 6-well plates using FuGene 6 reagent (Roche; 3 ml FuGene/1 mg DNA). The MRTU constructs are regulated by a cis-regulating element (promoter). […] A major difference between the CIS and TRANS system is that in CIS activities of endogenous TFs are measured, whereas the TRANS assay evaluates changes in activities of exogenous, chimeric NR-Gal4 proteins. […] At the end of 24 hour incubation, total RNA was isolated using TriZol reagent (Invitrogen). The isolated RNA is then reverse-transcribed using oligo(dT) primer and Mo-MLV reverse transcriptase (Invitrogen) with DNAse I (Ambion) treatment for 30 min. The one-tenth of the produced cDNA was amplified by PCR using Taq DNA polymerase (Invitrogen) and two reporter sequence-specific primers. The PCR products were fluorescently labeled by primer extension with 6-arboxyfluorescein (6-FAM) 5'-labeled reporter sequence-specific primer (2 min at 95 C, 20 s at 68 C and 10 min at 72 C) and these products were digested with 5U of HpaI (New England Biolabs) for 2h at 37 C. The fragments were purified using Qiaquick PCR columns (Qiagen), analyzed on an ABI 3130xL genetic analyzer (Applied Biosystems) with peak positions identified by using a set of X-rhodamine (ROX)-labeled MapMarker1000 molecular weight standards (BioVentures). The raw capillary electrophoresis data was processed using Attagraph software (Attagene).
Take `Cc1c(COC(=O)[C@@H]2[C@H](/C=C(\Cl)C(F)(F)F)C2(C)C)cccc1-c1ccccc1`: the call was inactive.

For the compound `CCN(CC)C(=O)C(C)Oc1cccc2ccccc12` (centres undefined), the AC50 was 25.8 µM (active).

As for `CC1(C)CCC(=Cc2ccc(Cl)cc2)C1(O)Cn1cncn1` (centres undefined), the call was inactive.

Take `CSC(=O)c1c(C(F)F)nc(C(F)(F)F)c(C(=O)SC)c1CC(C)C`: the compound was called inactive.

For `CC(C)NC(=O)N1CC(=O)N(c2cc(Cl)cc(Cl)c2)C1=O`, the compound was called inactive.

Regarding `CC1(C)C(C=C(Cl)Cl)C1C(=O)OC(C#N)c1cccc(Oc2ccccc2)c1` (centres undefined), the call was inactive.

As to `COP(=S)(OC)Oc1ccc([N+](=O)[O-])c(C)c1`, the result was inactive.

In the next test the target is chicken Estrogen Receptor (ESR1), ESR1 (gene 396099) (UniProt P06212). The test can be described thus: ATG_chERa_XSP1: Attagene TRANS-FACTORIAL Multi-Species (XSP1) HepG2 Assay for chicken Estrogen Receptor (ESR1) (AID 2283779). In short, it runs like this: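 HepG2 cells transiently transfected with GAL4-UAS reporter units for chimeric chicken ERα-Gal4, dosed 24 h with 3 nM 6-alpha-fluorotestosterone present. Reporter mRNA by RT-PCR and capillary electrophoresis; gain-of-signal fit versus DMSO.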
chicken Estrogen Receptor (ESR1), ESR1 (gene 396099), sequence (P06212 whole entry, looked up, the tested form may be a part): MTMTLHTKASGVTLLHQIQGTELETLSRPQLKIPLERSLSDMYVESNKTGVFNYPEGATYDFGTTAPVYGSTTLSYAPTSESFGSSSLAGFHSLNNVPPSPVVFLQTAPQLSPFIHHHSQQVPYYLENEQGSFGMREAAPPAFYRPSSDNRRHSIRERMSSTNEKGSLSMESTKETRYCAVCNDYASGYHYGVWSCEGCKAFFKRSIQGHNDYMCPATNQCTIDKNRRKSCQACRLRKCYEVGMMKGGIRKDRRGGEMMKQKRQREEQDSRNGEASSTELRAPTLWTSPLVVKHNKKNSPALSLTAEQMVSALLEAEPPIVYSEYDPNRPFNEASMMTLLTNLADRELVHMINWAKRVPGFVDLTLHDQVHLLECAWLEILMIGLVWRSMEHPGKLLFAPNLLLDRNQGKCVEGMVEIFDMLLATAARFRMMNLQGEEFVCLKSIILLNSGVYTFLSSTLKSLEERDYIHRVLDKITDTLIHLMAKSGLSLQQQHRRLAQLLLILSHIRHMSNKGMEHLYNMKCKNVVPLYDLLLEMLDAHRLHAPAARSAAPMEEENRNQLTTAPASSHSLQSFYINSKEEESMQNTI
Regarding `Cc1c(COC(=O)[C@@H]2[C@H](/C=C(\Cl)C(F)(F)F)C2(C)C)cccc1-c1ccccc1`, the call was inactive.

Take `CCN(CC)C(=O)C(C)Oc1cccc2ccccc12` (centres undefined): the call was inactive.

Consider `CC1(C)CCC(=Cc2ccc(Cl)cc2)C1(O)Cn1cncn1` (centres undefined), for which the AC50 was 3.53 µM (active).

Take `CSC(=O)c1c(C(F)F)nc(C(F)(F)F)c(C(=O)SC)c1CC(C)C`: the call was inactive.

Regarding `CC(C)NC(=O)N1CC(=O)N(c2cc(Cl)cc(Cl)c2)C1=O`, the outcome was inactive.

Turning to `CC1(C)C(C=C(Cl)Cl)C1C(=O)OC(C#N)c1cccc(Oc2ccccc2)c1` (centres undefined), the call was inactive.

Turning to `COP(=S)(OC)Oc1ccc([N+](=O)[O-])c(C)c1`, the AC50 was 43.2 µM (active).

A further test deals with Estrogen receptor (Homo sapiens) (UniProt P03372). The test can be described thus: ATG_hERa_XSP1: Attagene TRANS-FACTORIAL Multi-Species (XSP1) HepG2 Assay for human Estrogen Receptor (ESR1) (AID 2283780). The procedure, abridged: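 HepG2 cells transiently transfected with GAL4-UAS reporter units and chimeric NR-Gal4 constructs; 24 h after dosing, reporter mRNA quantified by RT-PCR and capillary electrophoresis. Medium contained 3 nM 6-alpha-fluorotestosterone; activity fitted as gain-of-signal versus DMSO.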
Estrogen receptor (Homo sapiens), sequence (P03372 whole entry, looked up, the tested form may be a part): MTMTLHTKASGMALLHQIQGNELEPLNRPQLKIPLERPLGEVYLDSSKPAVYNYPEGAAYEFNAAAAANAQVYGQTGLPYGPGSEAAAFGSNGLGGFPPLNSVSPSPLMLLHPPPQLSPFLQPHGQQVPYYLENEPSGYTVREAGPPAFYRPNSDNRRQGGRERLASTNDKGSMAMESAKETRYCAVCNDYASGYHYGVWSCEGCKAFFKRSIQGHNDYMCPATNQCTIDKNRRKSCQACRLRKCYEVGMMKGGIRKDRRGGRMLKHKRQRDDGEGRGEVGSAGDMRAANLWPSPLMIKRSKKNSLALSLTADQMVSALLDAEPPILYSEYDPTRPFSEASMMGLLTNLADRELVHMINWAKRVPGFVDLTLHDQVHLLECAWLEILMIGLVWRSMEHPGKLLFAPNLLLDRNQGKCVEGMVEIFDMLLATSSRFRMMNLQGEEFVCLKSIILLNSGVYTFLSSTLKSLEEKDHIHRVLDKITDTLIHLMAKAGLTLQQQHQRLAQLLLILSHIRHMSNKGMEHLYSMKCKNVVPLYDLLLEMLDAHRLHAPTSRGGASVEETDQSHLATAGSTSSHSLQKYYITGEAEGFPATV
Regarding `Cc1c(COC(=O)[C@@H]2[C@H](/C=C(\Cl)C(F)(F)F)C2(C)C)cccc1-c1ccccc1`, the AC50 was 21.8 µM (active).

As for `CCN(CC)C(=O)C(C)Oc1cccc2ccccc12` (centres undefined), the call was inactive.

Take `CC1(C)CCC(=Cc2ccc(Cl)cc2)C1(O)Cn1cncn1` (centres undefined): the AC50 is 3.95 µM (active).

As to `CSC(=O)c1c(C(F)F)nc(C(F)(F)F)c(C(=O)SC)c1CC(C)C`, the AC50 was 6.12 µM (active).

For `CC(C)NC(=O)N1CC(=O)N(c2cc(Cl)cc(Cl)c2)C1=O`, the AC50 is 10.3 µM (active).

As for `CC1(C)C(C=C(Cl)Cl)C1C(=O)OC(C#N)c1cccc(Oc2ccccc2)c1` (centres undefined), the AC50 is 1.45 µM (active).

Regarding `COP(=S)(OC)Oc1ccc([N+](=O)[O-])c(C)c1`, the AC50 is 36.7 µM (active).

In general, AC50 refers to the midpoint of the concentration-response curve, whichever way the signal moves.
